High-throughput results as filed in PubChem.
Compounds with a hit are over-represented: about 14% of the library has one in this group of screens.
HCMV antiviral: qHTS Assay for inhibitors of the human cytomegalovirus (HCMV). AID 1259415, 2018. activity change, negative = inhibition, % at 57.5 µM. 4.5% of 410,000 active. HFF cells, HCMV-luciferase reporter, 72 h; active compounds read low; in the data active = activity change below about -60%; inconclusive = no clear call, values can overlap the other calls; inactive = above about -39%
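Luciferase read-out from HCMV-luciferase-infected HFFs (MOI 1 PFU/cell) 72 h post infection at 37C; compounds added after 16 h cell attachment; activity normalized between buffer-only basal and Salinomycin (10uM) inhibitor controls.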
Lassa entry inh: qHTS for Inhibitors of binding or entry into cells for Lassa Virus; Lassa virus pseudotype entry inhibition, cell reporter; Potency, µM (doses to about 37.9 µM), usual class: inhibitors; 1.2% of 300,000 active; calls by dose curve; tested in HEK293 cells; note: nearly all actives have a fitted effect of over 50% in size
Pf growth 96h: Primary qHTS for delayed death inhibitors of the malarial parasite plastid, 96 hour incubation; Potency, µM (highest dose often 28.7 µM), actives largely listed as inhibitors; P. falciparum luciferase reporter growth, 96 h; 6.9% of 320,000 active
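Parasite growth measured via integrated firefly luciferase reporter in P. falciparum. Infected erythrocytes at 2% hematocrit, 0.05% parasitemia final were treated 96 hours at 37 C under 5% CO2, and luminescence was read.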
HCV inh: qHTS Assay for Inhibitors of Hepatitis C Virus (HCV); Huh7.5.1 HCVcc-Cre infection, luciferase reporter, 44 h; Potency, µM (highest dose often 41.8 µM), hits mostly inhibitors; 3.4% of 340,000 active
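Infectious HCV cell culture screen: compound-treated cells (1,000/well, pre-plated 4 h) are infected with HCVcc-Cre at roughly 0.5 moi and grown 44 h. Infection is quantified by luciferase signal after 15 min substrate incubation at room temperature.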
MARV entry inh: qHTS for inhibitors of binding or entry into cells for Marburg Virus; Marburg virus pseudotyped entry inhibition, cell reporter; Potency, µM (top dose mostly 37.8 µM), usual class: inhibitors; 1.8% of 300,000 active; calls by dose curve; tested in HEK293 cells
Pf growth 48h: Primary qHTS for delayed death inhibitors of the malarial parasite plastid, 48 hour incubation; P. falciparum luciferase growth in erythrocytes, 48 h; Potency, µM (series often up to 28.7 µM), most hits filed as inhibitors; 5.9% of 310,000 active; AID 504832, 2011
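Firefly luciferase activity from engineered P. falciparum reports growth; inhibitors lower the luminescent signal. Cultures contained 2% hematocrit erythrocytes at 0.1% final parasitemia.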
Numbers stand for hits; [ ] = dose if it differs, or a comment. Unless noted, calls come from the whole dose curve; as a rule, active = well fitted inhibition curve with a large enough effect; inconclusive = small, poorly fitted or top-dose-only effect, or another doubt; inactive = no such curve, though single readings can be large or run the other way.

CNC(=S)/N=C/NOCc1ccc(Cl)cc1Cl was read as HCMV antiviral -78, Lassa entry inh inconclusive, Pf growth 96h 15µM, HCV inh inconclusive, MARV entry inh inconclusive and Pf growth 48h inconclusive.
C=CC[n+]1c(C)csc1Nc1ccc(C)cc1 was read as HCMV antiviral inactive, Lassa entry inh inactive, Pf growth 96h inactive, HCV inh inactive, MARV entry inh inactive and Pf growth 48h inactive.
`O=C(c1ccco1)N1CCN(C/C=C/c2ccccc2)CC1` gave HCMV antiviral inactive, Lassa entry inh inactive, Pf growth 96h inactive, HCV inh inactive, MARV entry inh inactive and Pf growth 48h inactive.
Screening CC(C)(C)c1[nH]nc2c1C(Cc1ccccc1)C(C#N)=C(N)O2 (stereo not given) returned HCMV antiviral inactive, Lassa entry inh inactive, Pf growth 96h inactive, HCV inh inactive, MARV entry inh inconclusive and Pf growth 48h 10µM.
Screening CCOc1ccc(Nc2ncnc3ccc([N+](=O)[O-])cc23)cc1 returned HCMV antiviral -69, Lassa entry inh inactive, Pf growth 96h inconclusive, HCV inh inconclusive, MARV entry inh inactive and Pf growth 48h inconclusive.
Screening CCOC(=O)c1sc(NC(=O)CCN2C(=O)C3CCCCC3C2=O)cc1C (stereo not given) returned HCMV antiviral inactive, Pf growth 96h inconclusive, HCV inh inconclusive and Pf growth 48h 15µM.
`O=S(=O)(c1ccccc1)c1ncc(C(F)(F)F)cc1Cl` gave HCMV antiviral inactive, Lassa entry inh inconclusive, Pf growth 96h inconclusive, HCV inh inconclusive, MARV entry inh inconclusive and Pf growth 48h 10.4µM.
`Cc1ccc(N(Cc2ccccc2)C(=O)c2cc(S(=O)(=O)N3CCOCC3)ccc2C)cc1` gave HCMV antiviral inconclusive, Lassa entry inh inconclusive, Pf growth 96h inconclusive, HCV inh inactive, MARV entry inh inconclusive and Pf growth 48h 10.4µM.
`COc1ccc(CN(C)C(C)C(=O)Nc2ccc([N+](=O)[O-])cc2Cl)cc1OC` (stereo not given) gave HCMV antiviral inactive, Lassa entry inh inconclusive, Pf growth 96h 12µM, HCV inh inconclusive, MARV entry inh inconclusive and Pf growth 48h inconclusive.
`CCOc1ccc(CC(=O)N2CCc3cc(OC)c(OC)cc3C2COc2ccc3c(C)cc(=O)oc3c2)cc1` (stereo not given) gave HCMV antiviral inactive, Lassa entry inh inactive and MARV entry inh inactive.
Screening O=C(NCCO)c1cc2c([nH]c3ccccc32)c(-c2ccccc2)n1 returned HCMV antiviral inactive, Lassa entry inh inactive, Pf growth 96h inactive, HCV inh inconclusive, MARV entry inh inactive and Pf growth 48h inactive.
Screening O=C1C(Cc2ccccc2)Nc2ncnc(N3CCOCC3)c2N1Cc1ccc(Cl)cc1 (stereo not given) returned HCMV antiviral inconclusive, Pf growth 96h inactive, HCV inh inactive and Pf growth 48h 9.3µM.
COc1ccc(C(c2nnnn2CCc2ccccc2)N2CCN(C)CC2)cc1OC (stereo not given) was read as HCMV antiviral inactive, Lassa entry inh inactive, Pf growth 96h inactive, HCV inh inactive, MARV entry inh inactive and Pf growth 48h inactive.
For CCOC(=O)c1ccc(NC(=O)CNNC(=O)COc2ccccc2C)cc1 the results were HCMV antiviral inactive and HCV inh inactive.
Screening CCOc1ccccc1C(=O)NCc1ccc2c(c1)CCN2C(=O)c1ccccc1 returned HCMV antiviral -77.8 and Lassa entry inh inconclusive.
Screening CCCc1cc(NCCOCCO)n2c(nc3ccccc32)c1C#N returned HCMV antiviral inactive.
`COc1cc(/C=C/C(=O)C2C(=O)C=C(C)OC2=O)cc(OC)c1O` (stereo not given) gave HCMV antiviral -90, Lassa entry inh inactive, Pf growth 96h inactive, HCV inh inconclusive, MARV entry inh inactive and Pf growth 48h inconclusive.
Screening COc1cc2c(cc1OC)C1CC(=O)C(CC(C)C)CN1CC2 (stereo not given) returned HCMV antiviral -61.5, Lassa entry inh inconclusive, Pf growth 96h inactive, MARV entry inh inconclusive and Pf growth 48h inactive.
